Most compounds without a hit are left out; they make up all but 20% or so of the library.
Pf growth 48h – inhibits P. falciparum growth in the first generation, 48 h; Potency, µM (series often up to 28.7 µM), inactives show at the highest dose activity change, negative = inhibition, hits mostly inhibitors; hit rate 5.9% among 310,000; P. falciparum luciferase growth in erythrocytes, 48 h; AID 504832; also: potency is read from the fitted curve at half-maximal effect; % is scaled to controls: 0 for no effect and ±100 for the full control effect
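Compounds are pin-transferred into medium, infected erythrocytes (2% hematocrit, 0.1% parasitemia final) are added, and plates sit one parasite generation at 37 C in 5% CO2. Detection reagent is then added and luminescence measured.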
Pf growth 96h – inhibits malaria parasite growth, 96 h; Potency, µM (top dose mostly 28.7 µM), for inactives: at the top dose activity change, negative = inhibition, most hits filed as inhibitors; hit rate 6.9% among 320,000; P. falciparum luciferase reporter growth, 96 h; also: potency is read from the fitted curve at half-maximal effect; % is scaled to controls: 0 for no effect and ±100 for the full control effect
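Infected RBCs, 2% Hct / 0.05% parasitemia final; luciferase-reporter P. falciparum; cpd 96 h, 37 C, 5% CO2; luciferase detection reagent; luminescence.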
Shiga toxin inh – blocks Shiga toxin action in Vero cells; Vero cells, Shiga toxin protein synthesis inhibition reporter; hit rate 9.2% among 290,000; inhibition, % at 38.7 µM; in the data active = inhibition mostly above about 28%, no sharp cut-off; inactive = mostly below about 43%; also: 0% is about no effect
CHX counter – counter-screen for Shiga toxin inhibitors: cycloheximide protein synthesis inhibition; cell reporter, cycloheximide protein synthesis inhibition counterscreen; max response, %; hit rate 12% among 300,000; AID 2314; in the data active = max response mostly above about 13%, no sharp cut-off; inactive = mostly below about 14%; also: read at 38.3 µM for the half of the compounds with a filed dose; 0% is about no effect
HCMV inh – inhibitors of human cytomegalovirus; HFF cells, HCMV-luciferase reporter, 72 h; active compounds read low; activity change, negative = inhibition, % at 57.5 µM; hit rate 4.5% among 410,000; AID 1259415; in the data active = activity change below about -60%; inconclusive = no clear call, values can overlap the other calls; inactive = above about -39%; also: % is scaled to controls: 0 for no effect and ±100 for the full control effect
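Human foreskin fibroblasts infected with luciferase-reporter HCMV at MOI 1 PFU/cell, compounds at two doses. Luciferase measured 72 h post infection; normalized to buffer-only basal and Salinomycin (10uM) controls.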
* hit, by the source's call; i = inactive; ? = inconclusive; nt = not tested or not shown. Unless noted, calls follow the shape of the dose curve; as a rule, active = well fitted inhibition curve with a large enough effect; inconclusive = small, poorly fitted or top-dose-only effect, or another doubt; inactive = no such curve, though single readings can be large or run the other way.

SMILES | Pf growth 48h | Pf growth 96h | Shiga toxin inh | CHX counter | HCMV inh
COc1ccc(N2C(=O)CSC2c2ccc([N+](=O)[O-])cc2)cc1 (stereo unspecified) | nt | 5.2µM* | -4 | -3 | -1
O=S(=O)(Nc1cccc2c1ccc1cccn12)c1cccs1 | 16% | 23% | -11 | 9 | -6
COc1ccc(OC)c(NC(=O)CSc2nnc(CNC(=O)c3ccco3)o2)c1 | nt | 2.6µM* | 4 | -3 | -7
COc1ccc(NC(=O)N2CCOc3ccc(Cl)cc32)cc1 | nt | nt | nt | nt | -8
CCN(CC)CCCNc1nc(-c2ccccc2)nc2ccccc12 | ? | ? | -2 | -3 | ?
CN(C(=O)c1ccc(NC(=O)Cc2cccc(NC(=O)C3CCCN(C(=O)CCc4ccccc4)C3)c2)cc1)C1CC1 (stereo unspecified) | nt | nt | nt | nt | -12
CC(C(=O)N1CCc2ccccc21)N(C)CC(=O)Nc1ccccc1Cl (stereo unspecified) | ? | 17µM* | nt | nt | -26
O=C(Nc1cc(S(=O)(=O)N2CCOCC2)ccc1N1CCCC1)c1ccc(F)cc1 | -21% | ? | nt | nt | 5
O=C(CCC1CCCN(C(=O)c2cccnc2)C1)NCc1ccccc1F (stereo unspecified) | 12% | -13% | 3 | 17* | 31
COc1ccc(-c2n[nH]c(=S)n2Cc2ccccc2)cc1 | 40% | ? | -1 | -3 | -3
Cn1c(SCC(=O)Nc2ccc3nc(SCC(=O)N4CCCC4)sc3c2)nnc1-c1ccc(N)cc1 | nt | 1.3µM* | -5 | -2 | nt
CC1CCCN(Cc2c(O)ccc3c(=O)c(-c4nc5ccccc5s4)c(N)oc23)C1 (stereo unspecified) | 0.074µM* | 0.066µM* | 10 | 5 | 8
COc1ccccc1CNC(=O)C1CCN(c2nn3c(=O)cc(C)nc3s2)CC1 | nt | nt | nt | nt | -5
CCOC(=O)c1c(C)[nH]c(C(=O)OC)c1CCC(=O)OC | 15% | 3% | 5 | 6 | 3
CCn1nc(C)cc1C(=O)Sc1ccc(Cl)cc1Cl | 13% | 24% | -4 | -1 | -108*
Cc1cc(=O)[nH]c2nnc(SCc3ccc(Cl)c(Cl)c3)n12 | nt | nt | nt | nt | 58
COC(=O)C1=C(c2ccc(-c3ccccc3)c(F)c2)C[C@@H]2CC[C@H]1N2C(=O)NCCO | ? | -25% | nt | nt | -20
Cc1ccc(S(=O)(=O)N2CCN(c3ccc([N+](=O)[O-])c(Sc4nncn4C)c3)CC2)cc1 | ? | 232% | -10 | -3 | -32
Cc1ccc(C(=O)Nc2cccc(C(F)(F)F)c2)cc1Nc1ccccn1 | ? | -1% | -2 | -2 | -22
COc1ccc(Cn2cc(C(=O)c3ccc(Cl)cc3)c(=O)c3cc4c(cc32)OCO4)cc1 | nt | nt | nt | nt | -98*
O=C(NCCOc1ccccc1F)c1cc(F)c(F)cc1Cl | 247% | 1% | 86* | 36* | 26
CCCCCCNC(=O)O[C@H]1Cn2c(=O)n(CCCCCC)c(=O)n2[C@@H]2CN(S(=O)(=O)c3ccc(C)cc3)C[C@]12O | nt | nt | nt | nt | -103*
COC(=O)c1sccc1S(=O)(=O)N(CC(=O)Nc1cccc(C)c1C)c1ccc(C)c(C)c1 | nt | nt | nt | nt | 3
N#CC1(NC(=O)CSc2n[nH]c(-c3ccccc3)n2)CCCCC1 | -18% | -5% | nt | nt | -17
COc1ccccc1-c1cnc(C(O)c2ccc(C(C)(C)C)cc2)[nH]1 (stereo unspecified) | nt | nt | nt | nt | -31
SMILES | Pf growth 48h | Pf growth 96h | Shiga toxin inh | CHX counter | HCMV inh
O=[N+]([O-])c1cc2c(cc1/C=N/Nc1nc(Nc3ccccc3)nc(N3CCCCC3)n1)OCO2 | 4.7µM* | 2.9µM* | 14 | 13 | -75*
CN1CCN(C(=S)c2ccc(Cl)cc2)CC1 | 0% | nt | -18 | 1 | -31
CN(Cc1cccs1)C(=O)COc1cccc2c1OC(C)(C)C2 | nt | nt | nt | nt | -12
O=C(NCc1cccs1)Nc1ccc(Cl)cc1 | 123% | 29% | 61* | 45* | 41
Cc1ccc(NC(=S)NNC(=O)c2nn(C)cc2Cl)cc1 | 114% | 87% | 15 | 19* | 39
Cc1ccc(-c2csc3ncnc(N4CCN(C(=O)c5ccco5)CC4)c23)cc1 | ? | ? | nt | nt | -10
Cc1cc(OCC(=O)N2CCN(c3ccccc3)CC2)c2c(C)c(C)c(=O)oc2c1 | 25% | 32% | -4 | 14 | -34
CCOc1ccc2[nH]c3c(NCCN(CC)CC)ncnc3c2c1 | 2.3µM* | 2.1µM* | 2 | -3 | 17
C=CCOc1ccc(C(=O)Nc2ncn[nH]2)cc1 | 43% | -28% | 8 | -3 | 27
CCOC(=O)c1sc(/N=C/c2ccc(O)cc2O)cc1C | 12% | -25% | 41* | 40* | 28
Cc1ccccc1NC(=O)c1ccccc1NC(=O)c1ccco1 | 5% | nt | -7 | 1 | -31
CCSc1nnc(NC(=O)c2cccs2)s1 | 99% | 107% | 101* | 35* | -5
C[C@H]1[C@@H](NC(=O)NCCCc2ccccc2)CC[C@@]23CCCN2C(=O)CCC[C@@H]13 | nt | nt | nt | nt | -17
CC(C)OC(=O)Cc1nc2sc(-c3ccccc3)cc2c(=O)[nH]1 | 123% | 31% | 69* | 61* | nt
CCOC(=O)c1nc(N)c(C(=O)OCC)[nH]1 | 16% | nt | 13 | -4 | -1
O=S(=O)(CS(=O)(=O)Oc1ccccc1)Oc1ccccc1 | nt | nt | nt | nt | 9
Cc1ccc(-c2noc(CSc3nc(N)cc(N)n3)n2)cc1 | 250% | -24% | 87* | 53* | 11
CCCn1c(=O)c(C(=O)NCc2ccncc2)c(O)c2ccccc21 | -1% | nt | -7 | 2 | -12
COc1ccc(-c2cc(C3C4C=CCC(C)C4C(=O)N3Cc3ccccc3)ccc2F)cc1OC (stereo unspecified) | nt | nt | 63* | 51* | nt
CC1(c2nnc(-c3ccncc3)o2)CC(c2ccc(F)cc2)=NO1 (stereo unspecified) | 40% | 43% | -5 | -7 | -17
COc1ccc(NC(=O)NCc2ccc3c(c2)OCO3)cc1OC | 9% | ? | 17 | -2 | -14
Cc1csc(Nc2ccc(Cl)cc2)n1 | 45% | ? | 73* | 24* | 26
O=NN(CCCl)C(=O)NC1CCCCC1 | -9% | 4% | nt | nt | nt
Cc1cc2c(cc1C)N(C(=O)CCl)CCN2C(=O)CCl | nt | nt | nt | nt | 10
COCCCNC(=O)[C@@H](C)N1Cc2ccc(-c3cccc(F)c3)nc2C1=O | nt | nt | nt | nt | -22
COc1ccc(/C=C/C(=O)NC2CC3CCC2C3)cc1 (stereo unspecified) | -13% | ? | nt | 27* | 34

Assay outcomes (PubChem BioAssay)
